Source: PubChem (Sanford-Burnham Center for Chemical Genomics)
In the library only some 28% were active in any assay of this set; here they are far more common.
CD11b adhes enh – enhancers of human CD11b/CD18 binding to fibrinogen | P05107+P11215 | AID 1499 | K562 CD11b/CD18 adhesion to fibrinogen, ATPlite luminescence | activation, % at 10 µM | hit rate 0.07% among 93,000;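 active = 10 µM primary screen giving 50% or more activity, confirmed by 40% or more on retest at that dose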
CD11b adhes inh – CD11b/CD18-fibrinogen binding inhibition | hit rate 0.54% among 93,000 | K562 CD11b/CD18 adhesion to fibrinogen, ATPlite luminescence; Mn2+ added to activate the integrin | AID 1497 | inhibition, % at 10 µM | P05107+P11215;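 active = primary inhibition of 50% or more at 10 µM, then 40% or more on retest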
CYP2C19 inh – blocks human cytochrome P450 2C19. P33261. CYP2C19 Supersomes, luciferin-H EGE luminescence, 30 min. inhibition, % at 5 µM. hit rate 21% among 96,000. AID 778;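 active = CYP2C19 inhibition above a set limit at 5 µM in the primary screen, cut at about 50% in these data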;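 note: plate controls were negative control wells for no effect and 2.5 mM tranylcypromine positive control for full effect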
CYP2C9 act – CYP2C9 (human) activation; P11712; recombinant CYP2C9, luciferin-H conversion, luminescence; active compounds read high; factor 1 = untreated enzyme, 0 = blocked; activation factor at 5 µM; hit rate 1.4% among 96,000;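 active = activation factor of 2 or more for CYP2C9 at a 5 µM dose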;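 note: 0 = sulfaphenazole-blocked wells and 1 = vehicle-only wells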
Target sequence (P11712 whole entry, looked up): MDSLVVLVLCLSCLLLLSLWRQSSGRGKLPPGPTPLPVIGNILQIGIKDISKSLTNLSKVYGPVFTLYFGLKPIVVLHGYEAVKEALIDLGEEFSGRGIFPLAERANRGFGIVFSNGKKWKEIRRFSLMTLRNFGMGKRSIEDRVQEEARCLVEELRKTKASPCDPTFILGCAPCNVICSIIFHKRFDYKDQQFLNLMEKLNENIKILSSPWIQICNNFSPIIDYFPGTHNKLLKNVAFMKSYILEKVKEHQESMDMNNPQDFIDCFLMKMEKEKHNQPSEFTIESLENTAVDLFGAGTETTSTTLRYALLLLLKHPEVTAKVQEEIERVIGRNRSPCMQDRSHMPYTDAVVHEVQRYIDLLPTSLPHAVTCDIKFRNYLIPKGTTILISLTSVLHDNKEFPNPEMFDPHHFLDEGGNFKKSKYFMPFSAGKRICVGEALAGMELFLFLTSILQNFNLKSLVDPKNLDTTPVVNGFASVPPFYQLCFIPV
CYP2C19 act – increases human CYP2C19 enzyme activity; P33261; recombinant CYP2C19, luciferin-H EGE luminescence; active compounds read high; 0 = fully inhibited enzyme, 1 = untreated enzyme; activation factor at 5 µM; 96,000 tested, under 10 active;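 active = activation factor of at least 2 at 5 µM in the primary screen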;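 note: 0 = wells with 2.5 mM tranylcypromine and 1 = vehicle-only wells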
CYP2C9 inh – inhibitors of human CYP2C9 | hit rate 20% among 96,000 | AID 777 | P11712 | inhibition, % at 5 µM | CYP2C9 Supersomes, luciferin-H conversion, luminescence;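 active = blocking of liver enzyme CYP2C9 beyond about 50% at 5 µM, limit read from the data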
* = called active by the depositor; · = no result shown.

SMILES	CD11b adhes enh	CD11b adhes inh	CYP2C19 inh	CYP2C9 act	CYP2C19 act	CYP2C9 inh
COc1cc(C(=S)N2CCCC2)ccc1OC(=O)c1ccc(Cl)cc1[N+](=O)[O-]	·	·	32	1.6	0.7	-59
Cc1cc(C)c2cc(CN(CCO)C(c3nnnn3Cc3ccc(F)cc3)C(C)C)c(=O)[nH]c2c1 (centres undefined)	5	14	76*	0.1	0.2	93*
O=C(CN1CCN(CCC(=O)Nc2ccccc2F)CC1)Nc1ccc(F)cc1	2	-14	15	0.4	0.8	64*
CC(C)(C)NC(=S)Nc1ccc(Nc2ccccc2)cc1	·	·	38	0.5	0.6	54*
CCSc1nnc2n1C(C)(C)Cc1ccccc1-2	-2	1	-7	1	1.1	-1
Cc1ccc2oc(=O)n(CC(=O)O)c2c1	0	-7	8	1	0.9	2
CCCCOC(=O)C(C#N)c1nc2ccccc2nc1N1CCOCC1 (centres undefined)	0	-15	52*	0.7	0.5	35
O=C(O)CCNS(=O)(=O)c1ccccc1	-1	-3	3	0.9	1	6
CCNc1nc(NC(C)C)nc(N(C#N)Cc2ccccc2)n1	-2	8	24	0.9	0.8	8
O=C(CSc1cccc(C(F)(F)F)c1)Nc1ccc(Cl)cc1Cl	0	1	96*	1.7	0	-68
COc1ccc2cc(S(=O)(=O)N3CCCCC3)ccc2c1S(=O)(=O)N1CCCCC1	0	31	25	0.5	0.8	52*
CCCC(C(=O)NCc1ccc(OC)cc1)N(Cc1ccco1)C(=O)c1snc(C(N)=O)c1N (centres undefined)	-2	-3	60*	0.5	0.4	49
Clc1cccc(Cl)c1COn1nnc2ccccc21	-1	-19	49	0.7	0.5	30
O=C(NCCOc1ccccc1)c1ncn[nH]1	0	-6	-4	1.1	1	-10
COc1ccc(/C=C2\C(=O)N(Cc3ccc(F)cc3)CC(=O)N2Cc2ccccc2)cc1	1	-9	72*	0.1	0.3	88*
CNc1nc2c(c(=O)n(C)c(=O)n2C)n1Cc1ccccc1	-4	30	5	1	1	-1
O=C(NCCCn1ccnc1)c1cc2ccccc2oc1=O	-4	-4	·	·	·	·
CCCC(c1nnnn1C1CCCCC1)N1CCN(C2CCCC2)CC1 (centres undefined)	0	-1	72*	1	0.3	0
Cc1nn(-c2ccccc2)c2sc(C(=O)OC3CCOC3=O)cc12 (centres undefined)	·	·	31	0.3	0.7	68*
CCc1nnc(NC(=O)CSc2nc(-c3ccc(F)cc3)cc(-c3ccccc3)c2C#N)s1	0	-3	·	·	·	·
COC(=O)CNC(=O)c1cccc(F)c1	-4	2	-7	1	1.1	4
OC1(c2ccccc2)C/C(=N\n2cnnc2)C=C1c1ccccc1 (centres undefined)	1	-9	99*	0	0	95*
Cc1noc(C)c1S(=O)(=O)N1CCN(Cc2ccc3c(c2)OCO3)CC1	0	-6	48	0.8	0.5	15
CC(=O)OCCOc1nc(N(C)C)nc(N(C)C)n1	-3	-20	5	1.1	0.9	-12
CCCc1nnc(NC(=O)CCC(=O)N2CCN(C3c4ccccc4-c4ccccc43)CC2)s1	1	0	·	·	·	·
SMILES	CD11b adhes enh	CD11b adhes inh	CYP2C19 inh	CYP2C9 act	CYP2C19 act	CYP2C9 inh
Cc1ccc(CNC(=O)CCCOc2cc(=O)n(C)c3ccccc23)o1	-5	-4	8	1.3	0.9	-26
O=C(NC1CCCCCC1)C1CCN(S(=O)(=O)c2ccccc2)CC1	-1	-37	-5	1.8	1.1	-80
COc1ccc(OC)c(C2C(C(=O)Nc3ccc(F)cc3)=C(C)Nc3nc(CCCO)nn32)c1 (centres undefined)	-1	-10	7	1	0.9	1
Cc1ccc(S(=O)(=O)/N=C2\C(=O)c3ccccc3C([O-])=C2n2cc[n+](CCC(C)C)c2)cc1	·	·	22	0.5	0.8	53*
CC1CCCN(c2oc(-c3cccc4ccccc34)nc2C#N)C1 (centres undefined)	-4	-2	2	0.8	1	21
Cc1cccc(NC(=O)c2cccc(Cn3cc(Br)c([N+](=O)[O-])n3)c2)c1C	0	7	7	0.9	0.9	8
CCOC(=O)c1c(C)[nH]c(C)c1C(=O)COC(=O)c1cccc(S(=O)(=O)NC)c1	99	-16	100*	1	0	4
O=C(c1cnn2c(C(F)(F)F)cc(-c3ccco3)nc12)N1CCc2ccccc2C1	·	·	59*	0.2	0.4	76*
CC(=O)N1CCN(c2ccc(NCc3ccc(C)cc3)cc2)CC1	1	0	44	0.5	0.6	54*
CCCCC(CC)CNC(=O)c1[nH]c(C)c(C(C)=O)c1C (centres undefined)	4	13	63*	0.2	0.4	75*
Cc1ccc(N2CCN(CCc3nc4cc(NC(=O)c5ccco5)ccc4n3C)CC2)cc1	-2	13	44	0.3	0.6	69*
O=C(CN1CCSCC1)N/N=C/c1ccc(F)c(F)c1	-2	-7	8	1.3	0.9	-28
COC(=O)c1cc(CSc2nnc(-c3ccccc3)c(-c3ccccc3)n2)oc1C	-3	28	12	0.5	0.9	53*
C#CCOC(=O)C(NC(=O)c1ccccc1)=C1CCCCC1	3	-2	39	0.3	0.6	68*
Cn1c(NC(=O)c2cccs2)c(-c2cccs2)c(=O)c2ccccc21	-3	-13	4	0.3	1	67*
O=C(CCCC(=O)N1CCc2ccccc21)N1CCc2ccccc21	-4	-4	2	1	1	0
COC(=O)c1cn(Nc2ncc(C(F)(F)F)cc2Cl)c(=O)c2ccccc12	-3	-6	52*	0.7	0.5	35
Cc1ccc(OCc2nnc(SCC(=O)Nc3ccc4c(c3)OCCO4)n2Cc2ccco2)cc1	0	8	44	0.3	0.6	69*
COc1cccc(OC)c1C(=O)Nc1ccc(N2CCN(S(C)(=O)=O)CC2)cc1	-8	-9	23	1.1	0.8	-9
Cn1nc(C(=O)Nc2c(-c3ccccc3)nc3sccn23)c2ccccc2c1=O	-3	4	-11	1.1	1.1	-11
O=C(CSc1nc2[nH]ncc2c(=O)n1-c1ccccc1Br)NCc1ccco1	11	-36	26	0.7	0.7	25
C/C(=C\c1ccccc1)C(=O)n1nnc2ccccc21	·	·	28	1	0.7	4
O=C(Nc1ccc(Cl)cc1)c1csc(-c2ccccc2)n1	2	2	28	0.6	0.7	38
C/C(=N\NC(=O)CC1N=C(Cc2ccccc2)NNC1=O)c1ccc(Cl)cc1Cl (centres undefined)	7	9	19	0.8	0.8	24
